Compound activity: PubChem BioAssay, National Center for Advancing Translational Sciences (NCATS)
Most compounds without a hit are left out; they make up all but 0.36% or so of the library.
DNA Pol III inh – blocks replication by bacterial DNA polymerase III holoenzyme. reconstituted DNA polymerase III holoenzyme replication, biochemical. Potency, µM (titrated, usually from 57.1 µM), inactives show top-dose activity change, negative = inhibition. 0.25% of 71,000 active. AID 603; further: potency means the concentration at half of the fitted maximal effect; on the % scale 0 is the no-effect control and ±100 the full control effect
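Reconstituted *E. coli* holoenzyme (0.35 nM Pol III, 1 nM beta, 154 nM SSB, 2 nM primase) was preincubated with compound for 15 min at RT. Synthesis on 1.4 nM ssM13Gori ran 35 min, then was stopped with PicoGreen/EDTA and read as dsDNA fluorescence.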
BRCT PPI red – disrupts BRCA1 BRCT binding to phosphoprotein, red fluorophore readout. P38398. BRCT-phosphopeptide binding, red fluorescence polarization. Potency, µM (top dose mostly 76.9 µM), without a hit: top-dose activity change, negative = inhibition, most hits filed as inhibitors. 0.03% of 75,000 active; further: on the % scale 0 is the no-effect control and ±100 the full control effect
Target sequence (P38398 whole entry, looked up): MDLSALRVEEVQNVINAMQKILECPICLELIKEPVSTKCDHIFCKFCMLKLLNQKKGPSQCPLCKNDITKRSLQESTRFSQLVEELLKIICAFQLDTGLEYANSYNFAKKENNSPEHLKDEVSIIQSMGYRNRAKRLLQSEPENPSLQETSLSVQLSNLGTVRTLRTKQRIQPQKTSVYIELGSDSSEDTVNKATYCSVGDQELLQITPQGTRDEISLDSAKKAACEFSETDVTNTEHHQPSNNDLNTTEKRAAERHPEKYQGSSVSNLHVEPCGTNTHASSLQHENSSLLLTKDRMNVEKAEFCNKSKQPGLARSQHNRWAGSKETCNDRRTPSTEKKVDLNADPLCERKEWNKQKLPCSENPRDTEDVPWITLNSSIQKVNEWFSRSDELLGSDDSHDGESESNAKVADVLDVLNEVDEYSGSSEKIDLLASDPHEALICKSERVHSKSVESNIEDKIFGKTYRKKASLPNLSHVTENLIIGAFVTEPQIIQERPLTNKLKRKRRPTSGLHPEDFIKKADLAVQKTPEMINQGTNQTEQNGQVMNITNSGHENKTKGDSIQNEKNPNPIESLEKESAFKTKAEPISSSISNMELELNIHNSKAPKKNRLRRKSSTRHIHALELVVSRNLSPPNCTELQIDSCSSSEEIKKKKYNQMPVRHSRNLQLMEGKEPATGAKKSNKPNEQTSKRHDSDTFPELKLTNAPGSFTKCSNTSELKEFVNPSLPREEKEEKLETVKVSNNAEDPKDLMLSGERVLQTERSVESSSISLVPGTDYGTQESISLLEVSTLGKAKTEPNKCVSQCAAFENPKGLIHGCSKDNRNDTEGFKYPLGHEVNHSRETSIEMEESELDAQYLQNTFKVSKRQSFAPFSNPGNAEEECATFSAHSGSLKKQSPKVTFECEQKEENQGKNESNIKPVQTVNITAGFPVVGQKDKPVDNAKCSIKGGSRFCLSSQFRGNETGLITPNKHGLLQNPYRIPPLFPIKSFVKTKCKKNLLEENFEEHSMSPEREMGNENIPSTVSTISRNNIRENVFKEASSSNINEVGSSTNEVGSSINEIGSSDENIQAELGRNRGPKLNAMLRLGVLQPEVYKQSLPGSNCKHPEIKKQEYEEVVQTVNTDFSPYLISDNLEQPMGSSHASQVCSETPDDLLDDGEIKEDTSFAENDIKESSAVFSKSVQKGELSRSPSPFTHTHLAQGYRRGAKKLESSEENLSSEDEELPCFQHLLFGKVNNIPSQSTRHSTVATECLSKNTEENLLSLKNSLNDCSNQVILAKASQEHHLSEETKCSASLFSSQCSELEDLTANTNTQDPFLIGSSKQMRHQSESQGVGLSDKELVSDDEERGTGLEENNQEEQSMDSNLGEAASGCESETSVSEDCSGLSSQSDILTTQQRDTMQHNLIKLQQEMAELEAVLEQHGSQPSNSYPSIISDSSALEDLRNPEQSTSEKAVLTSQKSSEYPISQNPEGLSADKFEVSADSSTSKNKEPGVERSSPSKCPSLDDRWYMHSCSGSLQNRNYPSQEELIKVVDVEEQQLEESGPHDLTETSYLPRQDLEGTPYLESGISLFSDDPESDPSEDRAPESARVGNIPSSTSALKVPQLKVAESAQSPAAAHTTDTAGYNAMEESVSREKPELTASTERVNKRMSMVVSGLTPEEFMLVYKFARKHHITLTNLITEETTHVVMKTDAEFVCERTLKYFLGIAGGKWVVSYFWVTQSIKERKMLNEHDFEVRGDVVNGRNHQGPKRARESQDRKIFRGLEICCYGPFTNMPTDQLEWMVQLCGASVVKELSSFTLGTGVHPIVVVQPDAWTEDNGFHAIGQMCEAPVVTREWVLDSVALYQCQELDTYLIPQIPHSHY
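Rhodamine-labelled pBACH1 10-mer (100 nM) bound to BRCT domain (100 nM) at pH 7.3; compounds incubated 12 min room temperature, polarization read. Free peptide defines full inhibition; unlabelled decapeptide titrated as control.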
USP2a inhib – inhibitors of human ubiquitin-specific protease USP2a; USP2a enzymatic assay, qHTS inhibition; Potency, µM (top dose mostly 38.3 µM), for inactives: top-dose activity change, negative = inhibition, hits mostly inhibitors; 0.1% of 60,000 active; AID 927; further: potency means the concentration at half of the fitted maximal effect; nearly all actives have a fitted effect of over 60% in size
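Coupled readout: USP2-cleaved Ub-PLA2 (20nM final) turns over NBD C6-HPC (20uM final), Ex 460nm/Em 535nm after 2.5 h, time-zero read flagging artifacts. Enzyme (20nM final, pH 8.0 Tris) given 30 min RT with compound first; NEM defines full inhibition.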
TsaE inh – displaces an ADP probe from E. coli YjeE (TsaE); P0AF67; purified YjeE enzyme, qHTS inhibition assay; Potency, µM; 0.05% of 71,000 active; AID 605
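Fluorescence polarization of a BODIPY Texas Red–ADP probe (2 uM) bound to purified YjeE (10 uM) was read after 15 min room-temperature incubation with compounds. Loss of polarization marks inhibitors; ADP serves as titrated control.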
BRCT PPI green – inhibitors of human BRCA1 BRCT-phosphoprotein interaction (green fluorophore); BRCA1 BRCT-phosphopeptide binding, green fluorescence polarization; Potency, µM (doses to about 76.9 µM), for the others: top-dose activity change, negative = inhibition, most hits filed as inhibitors; 0.05% of 75,000 active;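 further: potency means the concentration at half of the fitted maximal effect; plate controls were peptide without protein for full effect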
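Fluorescence polarization: His-tagged BRCT (~35 kDa BRCA1 C-terminus, 250 nM) bound to 100 nM fluorescein-labeled phosphorylated 10-aa BACH1 peptide, pH 7.3 phosphate buffer with DTT and Tween 20. Compounds incubated 12 min at room temperature; inhibition read as lowered polarization.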
Starred values were filed as active, the others as inactive; i = inactive; u = inconclusive; x = no result given; [ ] = another dose, or the depositor's remark. The call rests on the fitted dose curve; in most records, active means well fitted curve in the direction sought with a large enough effect; inconclusive means small, poorly fitted or top-dose-only effect, or another doubt; inactive means no such curve, though single readings can be large; an effect the other way counts as inactive or inconclusive.

SMILES	DNA Pol III inh	BRCT PPI red	USP2a inhib	TsaE inh	BRCT PPI green
FC(F)(F)c1ccccc1-c1nc(N2CCOCC2)c2ccccc2n1	-5.5%	-0.5%	10µM*	i	0.0%
Cc1ccc(S(=O)(=O)Cn2nnnc2C(C)N2CCN(C(=O)c3ccco3)CC2)cc1 (configuration not stated)	1.2%	-0.5%	4.1%	i	1.1%
O=C1CCCC2=C1C(c1ccco1)Nc1ccc3ccccc3c12 (configuration not stated)	25.1µM*	-5.4%	21.2%	i	-3.6%
O=c1c(O)c(-c2ccc(O)cc2)oc2cc(O)ccc12	-6.9%	0.4%	x	i	-4.0%
O=C(OCC1OC(OC(=O)c2cc(O)c(O)c(OC(=O)c3cc(O)c(O)c(O)c3)c2)[C@@H](OC(=O)c2cc(O)c(O)c(OC(=O)c3cc(O)c(O)c(O)c3)c2)C(OC(=O)c2cc(O)c(O)c(OC(=O)c3cc(O)c(O)c(O)c3)c2)C1OC(=O)c1cc(O)c(O)c(OC(=O)c2cc(O)c(O)c(O)c2)c1)c1cc(O)c(O)c(OC(=O)c2cc(O)c(O)c(O)c2)c1 (some centres not stated)	x	54.8%	1µM*	x	-1.9%[3.08 µM]
COc1ncc2nc(-c3cccs3)c(=O)n(Cc3cccs3)c2n1	-1.5%	-0.7%	215.9%	i	-2.0%
COc1ccc(N(CC(=O)N2CCN(Cc3ccc4c(c3)OCO4)CC2)S(C)(=O)=O)cc1OC	-1.9%	1.7%	7.3%	i	-1.1%
COc1ccc2c3c(cccc13)NN=C2C	31.6µM*	-4.7%	u	i	-7.1%
COc1cccc2c1C(=O)c1c(O)c3c(c(O)c1C2=O)C[C@@](O)(C(=O)CO)C[C@H]3O[C@H]1C[C@@H](N)[C@H](O)[C@@H](C)O1.[W]	u	-10.8%[15.4 µM]	x	i	9.5%[15.4 µM]
O=c1c(O)c(-c2ccc(O)c(O)c2)oc2cc(O)ccc12	0.794µM*	-1.6%	-5.3%	i	-1.1%
CC(=O)N(C(C)=O)c1ccc2nc(C)[nH]c(=O)c2c1	5.5%	0.6%	-2.3%	i	-1.1%
COc1cc2cc3c4cc(OC)c(OC)cc4cc[n+]3c(C)c2cc1OC	12.6µM*	-0.9%	1.8%	i	-1.1%[3.08 µM]
CC(/C=C/C=C(C)/C=C/C(=O)O)=C\C=C\C=C(C)\C=C\C=C(C)\C=C\C(=O)O	2.51µM*	-3.3%	x	i	-5.1%
COC(=O)c1cc2sccc2n1Cc1ccc(C)cc1	-2.9%	-1.1%	-8.3%	i	-2.3%
CCOC(=O)C1=C(C)NC(=O)NC1c1ccc(OC(=O)c2ccco2)c(OC)c1 (configuration not stated)	1.7%[11.4 µM]	0.2%	13.2%[7.66 µM]	i	-0.1%
CCOc1ccc2noc3c2c1C(=O)c1ccccc1-3	244.1%	-1.3%	85.4%	i	3.98µM*
Cn1c(C2CCCN2C(=O)OC(C)(C)C)n[nH]c1=S (configuration not stated)	-0.4%	1.9%	6.1%	i	-1.7%
FC(F)(F)c1ccccc1-c1nc(N2CCNCC2)c2ccccc2n1	0.2%	0.3%	-9.0%	i	1.3%
CCn1c(CSc2nnc3ccccn23)nc2cc(C(=O)O)ccc21	-4.0%	-21.5%	3.3%	i	0.8%
N#C/C(C(N)=O)=c1/ccc2c(c1)N1C3=C(CCCC3)CC3CCCCC31N=2 (configuration not stated)	0.9%	-0.8%	12.7%	39.8µM*	-1.3%
S=C([S-])NCCNC(=S)[S-].[Zn+2]	0.398µM*	-26.2%	x	i	0.3%
CCn1c(CSc2nnc(-c3cccnc3)n2-c2ccccc2C)nc2cc(C(=O)O)ccc21	-1.5%	25.1µM*	-11.6%	79.4µM*	-0.3%
CCOc1ccc(C2N(c3ccc(OC)cc3)C(=O)C3CCCN32)cc1OC (configuration not stated)	-1.0%	0.9%	x	i	1.0%
Cc1c2oc3c(C)ccc(C(=O)N[C@@H]4C(=O)N[C@H](C(C)C)C(=O)N5CCC[C@H]5C(=O)N(C)CC(=O)N(C)[C@@H](C(C)C)C(=O)O[C@@H]4C)c3nc-2c(C(=O)N[C@@H]2C(=O)N[C@H](C(C)C)C(=O)N3CCC[C@H]3C(=O)N(C)CC(=O)N(C)[C@@H](C(C)C)C(=O)O[C@@H]2C)c(N)c1=O	0.02µM*	-4.6%	x	i	-0.3%
O=C(Nc1cc(C(=O)Nc2ccc(S(=O)(=O)O)cc2S(=O)(=O)O)cc(C(=O)Nc2ccc(S(=O)(=O)O)cc2S(=O)(=O)O)c1)Nc1cc(C(=O)Nc2ccc(S(=O)(=O)O)cc2S(=O)(=O)O)cc(C(=O)Nc2ccc(S(=O)(=O)O)cc2S(=O)(=O)O)c1	3.98µM*	47.9%	13.8%	i	-3.1%
